Results reported in PubChem BioAssay (NCATS).
Records with an inconclusive call do not appear. A number with no mark means an inactive call. Active and inactive are the calls of the source. Calls come from the whole dose curve; as a rule, active = well fitted inhibition curve with a large enough effect in the repeat runs; inconclusive = weak or mixed curves; inactive = no such curve, though single readings can be large or run the other way.

What follows are compounds tested against Cytochrome P450 2C9 (Homo sapiens) (UniProt P11712) (assay: Cytochrome P450 family 2 subfamily C member 9 (CYP2C9) small molecule antagonists: luciferase biochemical (cell-free) qHTS assay (AID 1645842; note: nearly all actives have a fitted effect of over 55% in size)). Conditions: P450-Glo CYP2C9 enzyme assay, luciferin luminescence; series mostly up to 57.4 µM; activity change, negative = inhibition: at the top concentration.
Experimental: National Center for Advancing Translational Sciences [NCATS] Assay Overview: Cytochrome P450 (CYP) enzymes are membrane-bound hemeproteins that play a key role in metabolism of drugs and xenobiotics. Assaying the effect of chemicals on CYP isozymes is useful to minimize the adverse drug reactions and toxicities in drug development process. Chemical compounds were tested for their effect on CYP enzyme activities by using P450-Glo (TM) screening systems (Promega Corporation, Madison, WI). These systems provide a luminescent method containing proluciferin substrates and are converted to luciferin products by CYP isozymes. The luciferin products formed are detected with a luciferin detection reagent, and the amount of light produced is proportional to CYP activity. P450-Glo (TM) CYP2C9 screening system (Catalog. No. V9790) was used to detect the compounds that interfere in CYP2C9 activity.
Assay Protocol Summary: Two ul of enzyme-substrate mix supplemented with 0.4% Bovine Serum Albumin was dispensed into medium binding white/solid 1536-well plates (Greiner Bio-One North America Inc., Monroe, NC) using a Flying Reagent Dispenser (FRD, Aurora Discovery, San Diego, CA). […] The assay plates were incubated at room temperature for 10 min. Then 2 ul of NADPH regeneration solution was added to each well of the assay plates using an FRD and incubated at 37C for 1 h. The reaction was stopped by adding 4 ul of detection reagent using an FRD and after 20 min incubation at room temperature, the luminescence signal was measured using a ViewLux plate reader (Perkin Elmer, Shelton, CT). Data were expressed as relative luminescence units.
% is set by controls: 0 for no effect and ±100 for the full control effect; potency is the fitted concentration of half-maximal effect.

Chain of Cytochrome P450 2C9 (Homo sapiens) (P11712 whole entry, looked up): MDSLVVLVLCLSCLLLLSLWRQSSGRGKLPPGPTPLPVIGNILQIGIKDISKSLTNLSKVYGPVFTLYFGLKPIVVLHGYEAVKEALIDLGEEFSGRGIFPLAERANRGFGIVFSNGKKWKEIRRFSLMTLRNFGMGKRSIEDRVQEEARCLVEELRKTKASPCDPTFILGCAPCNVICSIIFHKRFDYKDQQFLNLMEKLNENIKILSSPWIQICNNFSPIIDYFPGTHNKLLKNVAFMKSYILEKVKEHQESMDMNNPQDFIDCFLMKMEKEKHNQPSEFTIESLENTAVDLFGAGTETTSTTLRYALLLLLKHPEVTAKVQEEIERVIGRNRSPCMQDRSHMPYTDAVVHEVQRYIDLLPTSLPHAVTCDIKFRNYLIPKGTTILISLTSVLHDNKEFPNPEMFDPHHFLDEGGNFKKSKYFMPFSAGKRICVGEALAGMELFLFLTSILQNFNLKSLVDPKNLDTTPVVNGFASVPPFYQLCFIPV

Structure (SMILES) | activity change, negative = inhibition | Potency
COC(=O)CC1CC(c2ccc(O)cc2)=NO1 (stereo not given) | 72.2% | 
Cc1ccc(S(=O)(=O)n2ccc(-c3c(-c4ccc(Cl)cc4)noc3C)n2)cc1 |  | 5.35 µM (active)
Cc1cc(C)c(CNC(=O)c2cc(-c3ccc(CN4CCOCC4)cc3)cc3c2cnn3C2CCCC2)c(=O)[nH]1 |  | 2.39 µM (active)
Cc1ccc(C(=O)N(CCCN)C(c2oc3cc(Cl)ccc3c(=O)c2Cc2ccccc2)C(C)C)cc1 (stereo not given) |  | 10.7 µM (active)
CSc1ccc(C(=O)N[C@@H]2CCCC[C@@H]2NC(=O)CNC(=O)c2cc(C(F)(F)F)ccc2NC(=O)NC(C)C)cc1 |  | 3.01 µM (active)
Cc1cc(OCc2nnc(SC3CCCC3)n2-c2cccnc2)ccc1-c1ccc(S(C)(=O)=O)cc1 |  | 8.49 µM (active)
COc1ccccc1Oc1ccc(N(Cc2cccnc2)S(=O)(=O)CC(F)(F)F)cc1 |  | 1.9 µM (active)
N#Cc1ccc(-c2cnc3[nH]cc(NC(=O)c4cccnc4)c3c2)cc1 |  | 2.68 µM (active)
C[C@@H]1CN(Cc2ncccn2)C[C@H]1c1nc2c(cnn2C2CCOCC2)c(=O)[nH]1 | -23.4% | 
Cc1cccc(S(=O)(=O)N2CCC[C@@H]2CCN2CCC(C)CC2)c1 | 17.9% | 
Cc1ccc(NC(=O)Nc2cc(C(F)(F)F)ccc2F)cc1Nc1ccc2c(c1)NC(=O)/C2=C\c1ccc[nH]1 | 8.75% | 
c1cn2cc(-c3ccc4cn[nH]c4c3)nc(Nc3ccc(N4CCOCC4)cc3)c2n1 |  | 0.601 µM (active)
CCN(CC)Cc1ccc(C(=O)N(CCc2ccccc2OC)[C@@H]2CCNC2)cc1 | 3.26% | 
C=CC(=O)Nc1cc(Nc2nccc(-c3c[nH]c4ccccc34)n2)c(OC)cc1N(C)CCN(C)C |  | 8.49 µM (active)
COc1cc2c(NC3CCN(CC4CCCCC4)CC3)nc(N3CCCN(C(C)C)CC3)nc2cc1OCCCN1CCCCC1 |  | inactive
CN1CCC(Nc2nc(Nc3ccc(Oc4ccccc4)cc3)c3c(=O)[nH]cc(Br)c3n2)CC1 |  | 16.9 µM (active)
O=C(CN1C(=O)C2(CCCC2)NCC1c1cc(F)cc(F)c1)Nc1ccc2c(c1)CC1(C2)C(=O)Nc2ncccc21 (stereo not given) |  | 3.01 µM (active)
Nc1ccc(-c2cccc3c(=O)cc(N4CCOCC4)oc23)cc1 |  | 9.52 µM (active)
O=C1CC2(CCCC2)[C@H](O)C(=O)N1CCCCN1CCN(c2ncccn2)CC1 |  | 10.7 µM (active)
c1ccc(N2CCN(CCc3nn[nH]n3)CC2)cc1 |  | 9.52 µM (active)

Structure (SMILES) | activity change, negative = inhibition | Potency
CC(C)(C#N)c1ccc(N2C(=O)OCc3cnc4ccc(-c5cnc6ccccc6c5)cc4c32)cc1 |  | 2.68 µM (active)
COc1cc2nc(N3CCC(N4CCCCC4)CC3)nc(NC3CCCCCC3)c2cc1OC | 25% | 
COc1ccc(-c2cnc(-c3cccc4c3-c3ccccc3C4=O)o2)cc1 |  | 0.657 µM (active)
COCCN1CCN(Cc2ccc(-c3n[nH]c4c3C(=O)c3c(NC(=O)NN5CCOCC5)cccc3-4)cc2)CC1 |  | 2.13 µM (active)
CNCc1ccc(-c2cc(-c3nc(-c4ccc(S(=O)(=O)C(C)C)cc4)cnc3N)on2)cc1 |  | 2.13 µM (active)
NCc1ccc(Nc2ncc(F)c(Nc3ccccc3)n2)cc1 |  | 6.74 µM (active)
COc1cc(N2CCOCC2)ccc1Nc1ncc(Cl)c(Nc2ccccc2NS(C)(=O)=O)n1 | 15.4% | 
O=C(c1cn(Cc2cncn2Cc2ccc(Br)cc2)cc1-c1cccc2ccccc12)N1CCOCC1 |  | 1.69 µM (active)
CNS(=O)(=O)c1ccccc1Nc1nc(Nc2ccc(N3CCN(C)CC3)cc2OC)ncc1Cl |  | 3.38 µM (active)
CC(C)(F)C[C@@H](N[C@@H](c1ccc(-c2ccc(S(C)(=O)=O)cc2)cc1)C(F)(F)F)C(=O)NC1(C#N)CC1 |  | 19 µM (active)
O=c1[nH]ccc2cc(OC3CCNCC3)ccc12 | 3.44% | 
CC(C)c1nnc(-c2ccc(-c3ccccc3)nc2)n1-c1cccc2nonc12 |  | 13.5 µM (active)
CN(C)CCn1cc(S(=O)(=O)c2cccc(F)c2)c2cccnc21 | 19.3% | 
COc1cc(Br)c(Nc2nc(-c3c(C)nc4ncccn34)cs2)c(Br)c1 |  | 8.49 µM (active)
CCO[C@@H]1OC(=O)C[C@@H]1NC(=O)[C@@H]1CCCN1C(=O)[C@@H](NC(=O)c1ccc(N)c(Cl)c1)C(C)(C)C | -28.7% | 
Cn1cc(S(=O)(=O)c2ccc(Cl)cc2)c2cccc(N3CCNCC3)c21 |  | 8.49 µM (active)
COC(C(=O)N1Cc2[nH]nc(NC(=O)c3ccc(N4CCN(C)CC4)cc3)c2C1)c1ccccc1 (stereo not given) | -11.9% | 
Cc1onc(C(=O)N2CCN(C(c3ccc(Cl)cc3)c3ccc(Cl)cc3)CC2)c1[N+](=O)[O-] |  | 5.35 µM (active)
COc1ncc2cc(C(=O)Nc3cc(C(=O)NCc4cccc(Cl)c4)ccc3Cl)c(=O)[nH]c2n1 |  | 19 µM (active)
CC(NC(=O)C(O)C(C)C)C(=O)NC1C(=O)N(C)CCc2ccccc21 (stereo not given) | 5.56% | 
